Source: paper PMC7862700, “An all-to-all approach to the identification of sequence-specific readers for epigenetic DNA modifications on cytosine”

Key:
Assay in all cases: DAPPL (digital affinity profiling via proximity ligation, sequencing); 10 mM Tris-HCl pH 7.5, 50 mM NaCl, 1 mM DTT, 4% glycerol, room temperature, 30 min; GST-TFs on glutathione beads, 16-mer random dsDNA library, 0.1% formaldehyde crosslink after washing; high values mean tight binding
Conditions in all cases: protein: recombinant; tags: N-terminal GST; dsDNA, one strand shown
GABPA = molecular target: T1, GABPA (Homo sapiens, UniProt Q06546 1-454)
T1 sequence: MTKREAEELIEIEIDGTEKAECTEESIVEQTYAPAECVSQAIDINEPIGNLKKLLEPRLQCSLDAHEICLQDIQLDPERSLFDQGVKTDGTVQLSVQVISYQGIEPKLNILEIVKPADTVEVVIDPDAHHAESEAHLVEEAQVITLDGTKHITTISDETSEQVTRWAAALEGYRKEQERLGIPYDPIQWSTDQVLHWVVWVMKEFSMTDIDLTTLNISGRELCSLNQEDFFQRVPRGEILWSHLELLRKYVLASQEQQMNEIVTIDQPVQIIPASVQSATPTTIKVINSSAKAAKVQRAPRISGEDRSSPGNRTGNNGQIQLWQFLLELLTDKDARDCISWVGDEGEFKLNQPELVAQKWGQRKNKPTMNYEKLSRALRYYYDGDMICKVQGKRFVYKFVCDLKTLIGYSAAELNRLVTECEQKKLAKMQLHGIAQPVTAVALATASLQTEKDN
How it was run: (§1)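 The binding signal reported is, for every hexamer, its read frequency for a factor over its read frequency for the tag-only sample. Reads came from pools of yeast-expressed, GST-fused human transcription factors on glutathione beads, barcoded with DNA and mixed with that sample, which were incubated with 200 nmole of a random double-stranded 16-mer DNA library in Tris/NaCl/DTT/glycerol buffer at room temperature for 30 min. After washing, the pools were crosslinked with 0.1% formaldehyde, proximity-ligated with BsaI/T4 ligase for 1 h at 37 °C, PCR-amplified and sequenced on an Illumina NextSeq500.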

ERG = molecular target: T2, ERG (Homo sapiens, UniProt P11308 1-479)
T2 sequence: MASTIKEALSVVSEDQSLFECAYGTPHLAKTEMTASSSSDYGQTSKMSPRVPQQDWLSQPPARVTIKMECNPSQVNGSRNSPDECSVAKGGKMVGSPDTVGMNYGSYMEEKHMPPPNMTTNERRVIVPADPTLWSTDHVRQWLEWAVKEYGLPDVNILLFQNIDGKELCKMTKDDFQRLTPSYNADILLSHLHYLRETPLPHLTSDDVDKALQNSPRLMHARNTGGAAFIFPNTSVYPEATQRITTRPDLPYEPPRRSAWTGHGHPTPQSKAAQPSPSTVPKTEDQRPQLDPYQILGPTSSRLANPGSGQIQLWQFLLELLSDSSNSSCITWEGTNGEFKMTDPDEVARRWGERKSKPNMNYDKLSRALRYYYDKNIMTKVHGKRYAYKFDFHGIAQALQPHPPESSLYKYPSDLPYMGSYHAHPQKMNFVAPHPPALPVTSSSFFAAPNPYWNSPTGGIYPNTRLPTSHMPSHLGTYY
How it was run: as §1

ELF1 = ELF1 (Homo sapiens, UniProt P32519 1-619)
Chain of ELF1 (P32519 whole entry): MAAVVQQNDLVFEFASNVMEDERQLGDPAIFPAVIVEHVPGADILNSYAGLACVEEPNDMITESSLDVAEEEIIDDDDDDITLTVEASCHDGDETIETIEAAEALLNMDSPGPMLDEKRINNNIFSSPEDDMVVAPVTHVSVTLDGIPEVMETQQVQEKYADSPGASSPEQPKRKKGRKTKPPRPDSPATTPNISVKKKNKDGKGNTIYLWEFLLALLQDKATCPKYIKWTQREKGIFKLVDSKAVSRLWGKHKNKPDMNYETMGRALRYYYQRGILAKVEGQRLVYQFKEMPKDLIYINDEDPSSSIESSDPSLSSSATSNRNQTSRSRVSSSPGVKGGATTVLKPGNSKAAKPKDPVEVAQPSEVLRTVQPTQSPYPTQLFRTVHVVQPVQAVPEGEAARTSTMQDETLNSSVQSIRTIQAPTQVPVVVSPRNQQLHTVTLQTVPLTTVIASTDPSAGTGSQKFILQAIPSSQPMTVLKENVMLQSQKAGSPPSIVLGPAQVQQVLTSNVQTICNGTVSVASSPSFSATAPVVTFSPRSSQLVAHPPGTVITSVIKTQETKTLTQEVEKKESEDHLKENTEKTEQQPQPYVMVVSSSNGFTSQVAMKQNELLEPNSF
How it was run: as §1

EHF = molecular target: T3, EHF (Homo sapiens, UniProt Q9NZC4 1-300)
T3 sequence: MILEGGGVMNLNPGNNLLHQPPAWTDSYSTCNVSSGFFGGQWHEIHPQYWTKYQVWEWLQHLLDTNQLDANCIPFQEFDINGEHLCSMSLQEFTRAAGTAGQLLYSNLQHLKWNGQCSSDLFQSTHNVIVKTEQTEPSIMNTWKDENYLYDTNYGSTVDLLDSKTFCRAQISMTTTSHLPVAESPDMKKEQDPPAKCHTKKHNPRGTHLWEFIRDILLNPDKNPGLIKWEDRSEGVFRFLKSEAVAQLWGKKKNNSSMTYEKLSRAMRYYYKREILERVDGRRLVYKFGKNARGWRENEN
How it was run: as §1

SPIB = SPIB (Homo sapiens, UniProt Q01892 1-262)
Chain of SPIB (Q01892 whole entry): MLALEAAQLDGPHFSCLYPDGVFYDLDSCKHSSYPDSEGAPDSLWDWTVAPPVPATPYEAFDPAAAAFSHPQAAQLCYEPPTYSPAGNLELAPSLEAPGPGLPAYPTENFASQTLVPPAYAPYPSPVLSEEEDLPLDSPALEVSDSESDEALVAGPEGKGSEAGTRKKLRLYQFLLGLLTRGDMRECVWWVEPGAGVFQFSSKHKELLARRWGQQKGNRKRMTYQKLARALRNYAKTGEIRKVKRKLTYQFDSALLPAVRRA
How it was run: as §1

ETV5 = ETV5 (Homo sapiens, UniProt P41161 1-510)
Chain of ETV5 (P41161 whole entry): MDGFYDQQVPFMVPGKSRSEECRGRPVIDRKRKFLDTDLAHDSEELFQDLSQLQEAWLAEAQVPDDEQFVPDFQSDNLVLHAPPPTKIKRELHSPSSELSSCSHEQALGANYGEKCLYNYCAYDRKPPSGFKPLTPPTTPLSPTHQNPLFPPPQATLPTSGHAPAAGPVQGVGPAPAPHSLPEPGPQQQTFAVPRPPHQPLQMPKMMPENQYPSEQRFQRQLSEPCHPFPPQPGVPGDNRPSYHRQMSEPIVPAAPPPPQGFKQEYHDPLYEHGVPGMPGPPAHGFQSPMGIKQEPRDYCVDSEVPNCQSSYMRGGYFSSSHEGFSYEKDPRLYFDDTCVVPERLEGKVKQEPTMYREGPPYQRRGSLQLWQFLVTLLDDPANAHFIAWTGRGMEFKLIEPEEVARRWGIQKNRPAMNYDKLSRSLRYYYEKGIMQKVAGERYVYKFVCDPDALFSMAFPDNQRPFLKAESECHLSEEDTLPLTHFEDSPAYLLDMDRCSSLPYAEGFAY
How it was run: as §1

ELF4 = ELF4 (Homo sapiens, UniProt Q99607 1-663)
Chain of ELF4 (Q99607 whole entry): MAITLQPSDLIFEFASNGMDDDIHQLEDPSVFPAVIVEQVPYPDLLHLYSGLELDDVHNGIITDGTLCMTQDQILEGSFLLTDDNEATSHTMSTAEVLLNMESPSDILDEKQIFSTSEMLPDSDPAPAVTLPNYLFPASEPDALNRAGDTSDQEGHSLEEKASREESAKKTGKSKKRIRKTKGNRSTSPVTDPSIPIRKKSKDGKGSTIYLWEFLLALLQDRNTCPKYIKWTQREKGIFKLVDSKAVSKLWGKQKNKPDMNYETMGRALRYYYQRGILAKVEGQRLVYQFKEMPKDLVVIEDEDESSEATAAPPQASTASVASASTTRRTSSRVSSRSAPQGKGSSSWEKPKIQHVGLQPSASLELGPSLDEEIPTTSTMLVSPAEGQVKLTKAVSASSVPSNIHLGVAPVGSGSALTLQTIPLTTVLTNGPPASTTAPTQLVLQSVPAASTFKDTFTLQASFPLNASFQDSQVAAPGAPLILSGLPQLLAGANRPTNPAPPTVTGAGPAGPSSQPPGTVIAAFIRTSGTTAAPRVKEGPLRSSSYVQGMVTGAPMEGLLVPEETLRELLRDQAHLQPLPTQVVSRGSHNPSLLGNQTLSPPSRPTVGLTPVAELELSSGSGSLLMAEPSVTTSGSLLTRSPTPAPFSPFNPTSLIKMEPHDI
How it was run: as §1

ETV2 = molecular target: T4, ETV2 (Homo sapiens, UniProt O00321 1-342)
T4 sequence: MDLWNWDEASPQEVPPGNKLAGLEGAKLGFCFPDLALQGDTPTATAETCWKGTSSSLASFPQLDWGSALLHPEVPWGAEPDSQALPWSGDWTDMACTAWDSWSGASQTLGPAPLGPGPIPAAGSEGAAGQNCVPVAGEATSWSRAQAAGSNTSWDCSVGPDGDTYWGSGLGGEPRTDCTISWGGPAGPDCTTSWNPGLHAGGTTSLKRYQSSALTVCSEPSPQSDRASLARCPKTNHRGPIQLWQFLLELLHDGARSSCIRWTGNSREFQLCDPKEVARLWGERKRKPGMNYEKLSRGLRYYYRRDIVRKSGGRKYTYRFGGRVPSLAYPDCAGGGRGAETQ
How it was run: as §1

ETV1 = ETV1 (Homo sapiens, UniProt P50549 1-477)
Chain of ETV1 (P50549 whole entry): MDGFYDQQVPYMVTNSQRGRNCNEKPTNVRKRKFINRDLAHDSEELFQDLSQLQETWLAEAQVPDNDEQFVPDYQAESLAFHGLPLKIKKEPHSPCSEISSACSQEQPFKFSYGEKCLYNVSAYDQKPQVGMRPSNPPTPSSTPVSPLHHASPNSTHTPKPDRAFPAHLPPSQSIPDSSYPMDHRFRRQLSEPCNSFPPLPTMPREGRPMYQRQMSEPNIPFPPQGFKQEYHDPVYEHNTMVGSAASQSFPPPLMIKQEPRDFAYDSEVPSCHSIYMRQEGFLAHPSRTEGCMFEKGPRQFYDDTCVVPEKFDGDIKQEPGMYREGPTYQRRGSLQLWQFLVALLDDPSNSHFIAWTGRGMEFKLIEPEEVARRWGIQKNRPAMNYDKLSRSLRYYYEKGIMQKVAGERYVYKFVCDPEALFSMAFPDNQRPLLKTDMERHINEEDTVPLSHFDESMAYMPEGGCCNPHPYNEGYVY
How it was run: as §1

ETV3L = molecular target: T5, ETV3L (Homo sapiens, UniProt Q6ZN32 1-361)
T5 sequence: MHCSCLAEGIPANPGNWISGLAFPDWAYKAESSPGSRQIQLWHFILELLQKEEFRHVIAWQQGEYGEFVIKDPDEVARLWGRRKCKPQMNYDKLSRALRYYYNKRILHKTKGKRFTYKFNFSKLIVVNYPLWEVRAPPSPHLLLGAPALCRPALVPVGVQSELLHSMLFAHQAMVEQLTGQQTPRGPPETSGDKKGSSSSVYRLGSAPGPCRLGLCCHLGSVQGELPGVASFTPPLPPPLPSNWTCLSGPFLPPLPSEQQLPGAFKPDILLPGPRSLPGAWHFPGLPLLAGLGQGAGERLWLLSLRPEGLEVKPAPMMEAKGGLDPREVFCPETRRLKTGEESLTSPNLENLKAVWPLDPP
How it was run: as §1

ETS2 = molecular target: T6, ETS2 (Homo sapiens, UniProt P15036 1-469)
T6 sequence: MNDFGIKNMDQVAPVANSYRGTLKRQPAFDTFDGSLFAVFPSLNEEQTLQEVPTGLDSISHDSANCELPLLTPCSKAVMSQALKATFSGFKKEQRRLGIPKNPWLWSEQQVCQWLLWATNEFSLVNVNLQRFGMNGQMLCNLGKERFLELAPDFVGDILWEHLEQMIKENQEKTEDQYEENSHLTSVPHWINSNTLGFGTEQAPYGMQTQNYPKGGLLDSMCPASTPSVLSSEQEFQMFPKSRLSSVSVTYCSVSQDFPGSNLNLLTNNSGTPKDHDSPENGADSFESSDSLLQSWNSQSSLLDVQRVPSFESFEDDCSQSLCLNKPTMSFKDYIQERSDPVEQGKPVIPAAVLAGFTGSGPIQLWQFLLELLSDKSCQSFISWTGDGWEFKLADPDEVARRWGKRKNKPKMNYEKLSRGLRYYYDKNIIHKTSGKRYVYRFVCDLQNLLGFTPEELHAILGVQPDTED
How it was run: as §1

ETV7 = molecular target: T7, ETV7 (Homo sapiens, UniProt Q9Y603 1-341)
T7 sequence: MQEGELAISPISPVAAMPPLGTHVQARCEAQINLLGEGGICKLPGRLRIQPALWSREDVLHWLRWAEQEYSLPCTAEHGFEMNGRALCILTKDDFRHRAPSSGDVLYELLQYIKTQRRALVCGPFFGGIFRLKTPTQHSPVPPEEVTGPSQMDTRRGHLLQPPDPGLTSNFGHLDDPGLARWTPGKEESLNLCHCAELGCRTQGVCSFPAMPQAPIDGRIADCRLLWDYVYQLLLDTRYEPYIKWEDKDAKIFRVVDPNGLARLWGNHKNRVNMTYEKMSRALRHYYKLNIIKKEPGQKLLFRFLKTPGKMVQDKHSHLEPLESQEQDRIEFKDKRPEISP
How it was run: as §1

AGAAAA
binding signal (GABPA): 1.03 fold enrichment (6-mer frequency, TF over GST control) | binding signal (ERG): 1.02 fold enrichment (6-mer frequency, TF over GST control) | binding signal (ELF1): 1.02 fold enrichment (6-mer frequency, TF over GST control) | binding signal (EHF): 1.02 fold enrichment (6-mer frequency, TF over GST control) | binding signal (SPIB): 1.08 fold enrichment (6-mer frequency, TF over GST control) | binding signal (ETV5): 1.02 fold enrichment (6-mer frequency, TF over GST control) | binding signal (ELF4): 1.04 fold enrichment (6-mer frequency, TF over GST control) | binding signal (ETV2): 1.1 fold enrichment (6-mer frequency, TF over GST control) | binding signal (ETV1): 1.05 fold enrichment (6-mer frequency, TF over GST control) | binding signal (ETV3L): 1 fold enrichment (6-mer frequency, TF over GST control) | binding signal (ETS2): 1.09 fold enrichment (6-mer frequency, TF over GST control) | binding signal (ETV7): 1.04 fold enrichment (6-mer frequency, TF over GST control)
